Records with an inconclusive call do not appear. Unmarked numbers belong to inactive results. Calls of active or inactive are those of the source. Calls come from the whole dose curve; as a rule, active = well fitted cell-killing curve with a large enough effect in the repeat runs; inconclusive = weak or mixed curves, or effect the other way; inactive = no such curve, though single readings can be large or run the other way.
% is set by controls: 0 for no effect and ±100 for the full control effect; potency is the fitted concentration of half-maximal effect.

This assay is described as follows: Caspase-3/7 induction in CHO-K1 cells by small molecules, qHTS cell viability counter screen (AID 1346979). Note: nearly all actives have a fitted effect of over 35% in size. The note with it: CellTiter-Fluor fluorescence, 17 h; series mostly up to 92.4 µM; activity change, negative = cytotoxicity: at the top concentration. From the text:
National Center for Advancing Translational Sciences [NCATS]
NIH Chemical Genomics Center [NCGC]
U.S. Environmental Protection Agency [EPA]
National Institutes of Environmental Health Sciences [NIEHS]
National Toxicology Program [NTP]
U.S. Food and Drug Administration [FDA]
Apoptosis is a process of programmed cell death and plays a central role in the development of multicellular organisms. It is a highly regulated process and induces cell death by activating caspases, which are the members of cysteine aspartic acid-specific protease (caspase) family. Caspases involved in apoptosis are classified by their mechanism of action as initiator caspases (caspase-2, -8, -9 and -10) and executioner caspases (caspase-3, -6, and -7). Inhibition of apoptosis results in number of cancers, autoimmune diseases, inflammatory diseases and viral infection. To identify small molecule compounds that induce apoptosis, a homogeneous, luminescent Caspase-Glo 3/7 assay was used. Wild type CHO-K1 cells were used to screen Tox21 libraries for identifying caspase-3/7 activity inducers. Also cytotoxicity of the compounds was tested in parallel by measuring the cell viability using CellTiter-Fluor assay system in the same wells.
Tox21 Assay Protocol Summary:
CHO-K1 cells were dispensed at 1,500 per well in 5uL of culture medium into white solid bottom 1536-well plates (Corning Life Sciences, Corning, NY) using a Multidrop Combi (Thermo Scientific, Waltham, MA) dispenser. The assay plates were incubated at 37 C and 5% CO2 for 5hr, and then 23nL of compounds dissolved in DMSO and positive control were transferred using a Pintool station (Wako, San Diego, CA). The assay plates were incubated at 37C and 5% CO2 for 17hr. For cytotoxicity read, after 16hr incubation at 37C, 1uL CellTiter-Fluor reagent (Promega Corporation, Madison, WI) was added to each well of the assay plates using Flying Reagent Dispenser (FRD, Aurora Discovery, San Diego, CA). After 1hr incubation at 37C and 5% CO2, the fluorescence signal was quantified using a ViewLux plate reader (PerkinElmer, Shelton, CT).
(qHTS replaces the single test concentration by a dilution series.)
As to `Cc1ccc2c(Cl)cc(Cl)c(O)c2n1`, the “activity change, negative = cytotoxicity” value is 10.6% [at 42.5 µM]. `O=C(O)CCc1nc2ccccc2[nH]1`: the “activity change, negative = cytotoxicity” value is 0.912% [at 42.5 µM]. Regarding `O=C(O)CNc1ccccc1`, the “activity change, negative = cytotoxicity” value is 8.11%.

On to `CC(C)CCCCCOC(=O)CS`, for which the “activity change, negative = cytotoxicity” value was 0.4%.

As for `CCC1=C(C)CN(C(=O)NCCc2ccc(S(=O)(=O)NC(=O)NC3CCC(C)CC3)cc2)C1=O` (stereo not given), the “activity change, negative = cytotoxicity” value was -11% [at 42.5 µM]. Still for that read-out and setting: to `OCCOc1cccc(OCCO)c1` belongs 11.1%. Consider `O=C(O)COCC(=O)O`, for which the “activity change, negative = cytotoxicity” value was 8%. Consider `CCC(C)CCCC(C)(C)O` (stereo not given), for which the “activity change, negative = cytotoxicity” value is 11.4%. As for `Sc1nc(S)nc(S)n1`, the “activity change, negative = cytotoxicity” value was -0.99% [at 42.5 µM].

As to `CCC(=O)O[C@]1(C(=O)COC)[C@@H](C)C[C@H]2[C@@H]3CCC4=CC(=O)C=C[C@]4(C)C3(F)[C@@H](O)C[C@@]21C` (stereo not given in full), the “activity change, negative = cytotoxicity” value is 1.6% [at 42.5 µM]. For the molecule `O=C(O)c1cccnc1Nc1cccc(C(F)(F)F)c1`, the “activity change, negative = cytotoxicity” value was 11% [at 42.5 µM]. For `CCCCCCCCCCCCSCCOCCO`, the “activity change, negative = cytotoxicity” value was -0.703% [at 42.5 µM]. On the same count and under the same terms, next, `CC(C)(C)N`: 10.3%. Turning to `C=CCCC`, the “activity change, negative = cytotoxicity” value is -1.2%. As for `CCCCCCC/C=C/C=O`, the “activity change, negative = cytotoxicity” value was 8.29%. On to `CCC(C)C1N=C(C)C(C)S1` (stereo not given), for which the “activity change, negative = cytotoxicity” value is -2.06%. In the case of `O=C(C1CCCCC1)N1CC(=O)N2CCCc3ccccc3C2C1` (stereo not given), the “activity change, negative = cytotoxicity” value was -1.77% [at 42.5 µM].

For `CC(=O)CC/C=C(\C)CC/C=C(\C)CC/C=C(\C)CCC=C(C)C`, the “activity change, negative = cytotoxicity” value was -2.55% [at 42.5 µM]. For the molecule `CC(=O)Oc1cccc2c1C(=O)c1c(OC(C)=O)cc(C(=O)O)cc1C2=O`, the Potency was 29.8 µM (active). In the case of `CCCCCC1CCC(=O)O1` (stereo not given), the “activity change, negative = cytotoxicity” value was 3.5%. Regarding `C=C[Si](OCC)(OCC)OCC`, the “activity change, negative = cytotoxicity” value was 0.111%. With `Cc1ccc(NC=O)c(C)c1`, the “activity change, negative = cytotoxicity” value is 12.1%. Consider `CC(=O)c1cccnc1`, for which the “activity change, negative = cytotoxicity” value is 4.34%. In the case of `CC(C(=O)O)c1ccc2c(c1)Cc1cccnc1O2` (stereo not given), the “activity change, negative = cytotoxicity” value is 10.3% [at 42.5 µM]. For `COc1ccc(C(=O)Nc2ccccc2)cc1[N+](=O)[O-]`, the “activity change, negative = cytotoxicity” value was -0.821%. As for `COc1ccc(/C(C)=C/C(=O)O)c(OC)c1`, the “activity change, negative = cytotoxicity” value was 13.3% [at 42.5 µM]. On to `CO[C@@H]1COCC[C@@H]1N[C@@H]1CC[C@@](C(=O)N2CCc3ncc(C(F)(F)F)cc3C2)(C(C)C)C1`, for which the “activity change, negative = cytotoxicity” value was 2.95%. `C=CC(=O)NC(C)(C)C`: the “activity change, negative = cytotoxicity” value was 1.14%. On the same count and under the same terms, to `SCCOCCOCCS` belongs 0.421%; to `OCCCO`, 1.86%; to `O=[N+]([O-])c1ccc(Cl)cc1Cl`, -0.208%. Take `CC(=O)Nc1ccn(C2COC(COC(=O)c3ccccc3)O2)c(=O)n1` (stereo not given): the “activity change, negative = cytotoxicity” value is 3.99% [at 42.5 µM]. Turning to `Clc1nc2ccccc2nc1Cl`, the “activity change, negative = cytotoxicity” value is -11.8%. On to `OCCc1ccncc1`, for which the “activity change, negative = cytotoxicity” value was 4.21%.

Take `FC(F)(Cl)C(F)(Cl)Cl`: the “activity change, negative = cytotoxicity” value was 2.4%. Regarding `O=C(OCCCCCOC(=O)c1ccccc1)c1ccccc1`, the “activity change, negative = cytotoxicity” value is 12.3%. With `O=C(O)c1c2ccccc2cc2ccccc12`, the “activity change, negative = cytotoxicity” value is 10.4%. On to `O=C1CCCN1CCO`, for which the “activity change, negative = cytotoxicity” value was -1.87%.

For the molecule `CCc1ccc(C(=O)C(C)CN2CCCCC2)cc1` (stereo not given), the “activity change, negative = cytotoxicity” value is 1.44% [at 42.5 µM]. On the same count and under the same terms, to `C1CCN(CN2CCCCC2)CC1` belongs 2.14%.
